Source: PubChem BioAssay
MT1-MMP txn act – activates MT1-MMP transcription | activation factor at 10 µM | actives 0.16% (n = 86,000) | HT1080 MT1-MMP promoter luciferase reporter, luminescence, overnight; stronger effect = higher value | AID 750;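 active = activation factor of at least 2 for MT1-MMP transcription at 10 µM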
Hsp90 block – displaces geldanamycin probe from tumor Hsp90; actives 0.35% (n = 64,000); AID 429; inhibition, % at 30 µM; NCI-N417 lysate Hsp90, Cy3B-geldanamycin FP displacement;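 active = inhibition above 50%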;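 also: 0% = tracer plus lysate wells and 100% = tracer alone without lysate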
HER2 expr 66K – lowers expression of human Her2 kinase. SKBR-3 HER2 protein level, AlphaScreen, 18-24 h; stronger effect = lower value. HER2 level % of control, % at 10 µM. actives 0.69% (n = 65,000);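 active = HER2 level under 5% of the carrier-only control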;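 also: 100% = DMSO carrier and 0% = 500 nM PU-H71 HSP90 inhibitor; lower value means stronger loss of Her2 protein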
HePTP inh – inhibitors of human HePTP phosphatase; inhibition, % at 20 µM; recombinant HePTP phosphatase activity, OD absorbance; AID 521; actives 0.64% (n = 110,000); P35236; in the data active = inhibition above about 50%;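 also: plate controls were vehicle for no effect and reference inhibitor for full effect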
Ec RNAP inh – Escherichia coli RNA polymerase inhibition | E. coli RNA polymerase, fluorescence transcription assay | inhibition, %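 (tested at 10 µM)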 | actives 0.2% (n = 62,000); in the data active = inhibition above about 20%;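 also: 0% = enzyme without compound and 100% = no enzyme blank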
Target sequence (P0A8V2 whole entry, looked up): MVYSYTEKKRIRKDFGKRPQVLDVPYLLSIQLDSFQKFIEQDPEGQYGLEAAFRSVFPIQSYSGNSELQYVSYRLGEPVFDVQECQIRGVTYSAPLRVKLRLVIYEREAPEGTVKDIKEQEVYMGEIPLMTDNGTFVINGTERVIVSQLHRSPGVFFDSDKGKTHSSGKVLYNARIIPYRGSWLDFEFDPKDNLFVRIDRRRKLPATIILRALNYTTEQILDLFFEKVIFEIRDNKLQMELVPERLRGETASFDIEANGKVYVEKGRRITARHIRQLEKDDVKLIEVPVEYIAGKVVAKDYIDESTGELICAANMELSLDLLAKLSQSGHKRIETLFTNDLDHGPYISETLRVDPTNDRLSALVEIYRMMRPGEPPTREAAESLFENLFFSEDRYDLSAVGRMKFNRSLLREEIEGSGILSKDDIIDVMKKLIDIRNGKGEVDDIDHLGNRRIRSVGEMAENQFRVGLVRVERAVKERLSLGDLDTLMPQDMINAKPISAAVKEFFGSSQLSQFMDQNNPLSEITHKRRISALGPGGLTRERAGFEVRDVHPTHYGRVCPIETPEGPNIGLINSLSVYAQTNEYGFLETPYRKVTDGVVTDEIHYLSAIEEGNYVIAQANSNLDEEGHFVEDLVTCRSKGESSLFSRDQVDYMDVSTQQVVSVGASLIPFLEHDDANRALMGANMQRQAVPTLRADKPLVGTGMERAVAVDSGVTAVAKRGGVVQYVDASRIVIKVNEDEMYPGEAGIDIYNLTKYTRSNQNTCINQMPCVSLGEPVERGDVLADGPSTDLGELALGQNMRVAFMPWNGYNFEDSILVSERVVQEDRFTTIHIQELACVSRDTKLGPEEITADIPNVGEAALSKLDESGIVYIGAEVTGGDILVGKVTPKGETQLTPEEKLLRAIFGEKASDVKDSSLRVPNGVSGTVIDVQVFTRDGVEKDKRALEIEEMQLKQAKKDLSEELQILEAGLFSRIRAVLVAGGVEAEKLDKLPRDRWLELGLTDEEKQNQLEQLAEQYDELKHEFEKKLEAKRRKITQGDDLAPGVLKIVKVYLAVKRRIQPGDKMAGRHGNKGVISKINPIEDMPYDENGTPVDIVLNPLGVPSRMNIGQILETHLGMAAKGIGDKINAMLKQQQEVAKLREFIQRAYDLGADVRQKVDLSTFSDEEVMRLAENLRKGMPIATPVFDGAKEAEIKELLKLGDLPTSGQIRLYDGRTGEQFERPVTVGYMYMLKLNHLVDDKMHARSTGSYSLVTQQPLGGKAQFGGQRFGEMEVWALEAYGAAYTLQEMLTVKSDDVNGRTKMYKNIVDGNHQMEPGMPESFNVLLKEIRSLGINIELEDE
TNAP act DEA – human TNAP activation, intermediate phosphate acceptor; P05186; purified TNAP, CDP-star luminescence, 100 mM DEA, 30 min; stronger effect = higher value; scale: 0 levamisole-inhibited, 1 vehicle-only enzyme; activation factor at 20 µM; 64,000 tested, under 10 active; AID 813;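 active = activation factor of at least 2 at 20 µM, relative to controls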
Numbers without * were called inactive. Only some compounds are listed: those with a hit (about 1.1% of all), similar ones and a draw of the others.

For CC1=C(C(=O)Nc2ccc(Br)cc2)C(c2ccccc2F)NC(=O)N1 (stereo unspecified) the results were HePTP inh -1.
For O=C1CSC(c2cn(-c3ccccc3)nc2-c2ccc(Cl)cc2)N1Cc1ccccc1 (stereo unspecified) the results were HePTP inh -13.
For COc1cc(NCCN(CC(C)C)CC(C)C)c2ncccc2c1 the results were Hsp90 block 22.
`O=C(OCC#CCSc1nnc(-c2ccc(Br)cc2)o1)c1ccco1` gave MT1-MMP txn act 1, Hsp90 block -7, HER2 expr 66K 69, HePTP inh -4, Ec RNAP inh 43* and TNAP act DEA 0.9.
O=C1NC(=S)S/C1=C/c1ccc(Sc2ccccc2)o1 was read as HePTP inh 87*.
For COc1ccc(NC(=O)c2cccc(Oc3ccccc3)c2)cc1OC the results were HePTP inh 5.
For COc1ccc(-n2c(SCC(=O)Nc3nc(C)cs3)nnc2-c2ccoc2C)cc1 the results were MT1-MMP txn act 2.2*.
Cc1cc(C)cc(CC(C(=O)Nc2ccc(I)cc2)C(C)C(=O)O)c1 (stereo unspecified) was read as HePTP inh 8.
Screening Cc1cc(C)c2c(c1)=C(c1sc(N)nc1O)C(=O)N=2 returned HePTP inh 69*.
`COc1ccc(-n2nnc3c(SCC(=O)Nc4ccc5c(c4)OCCO5)ncnc32)cc1` gave MT1-MMP txn act 1.1, Hsp90 block -3, HER2 expr 66K -7.2*, HePTP inh 8, Ec RNAP inh 6 and TNAP act DEA 0.9.
`Cc1ccc(S(=O)(=O)Nc2ccc3oc(=O)sc3c2)c(C)c1` gave MT1-MMP txn act 1.2, Hsp90 block 56*, HER2 expr 66K 76, HePTP inh 0, Ec RNAP inh 1 and TNAP act DEA 0.7.
Screening CCOc1ccccc1/C=C1/SC(=S)N(NC(=O)c2ccccc2C)C1=O returned HePTP inh 10.
`CC(=O)/C=C1\NC(C)(C)Cc2ccccc21` gave HePTP inh 10.
O=[N+]([O-])c1cncc([N+](=O)[O-])c1Nc1ccc(Cl)cn1 was read as HePTP inh 87*.
O=C(O)CCc1nn2cc(-c3ccccc3)nc2[nH]c1=O was read as MT1-MMP txn act 1.1, Hsp90 block -2, HER2 expr 66K -19*, HePTP inh 6, Ec RNAP inh -2 and TNAP act DEA 0.9.
`CCOC(=O)c1ccc(NC(=O)c2ccc(OCC)c(Cl)c2)cc1` gave HePTP inh 4.
`COc1cccc(C(=O)Nc2ccc(Br)cn2)c1` gave HePTP inh 7.
`COCCn1c(SCc2nc3ccccc3c(=O)[nH]2)nnc1-c1ccncc1` gave MT1-MMP txn act 1.
`Nc1nc(NC(=O)c2cccs2)nn1-c1ccccc1` gave MT1-MMP txn act 1.3, Hsp90 block 0, HER2 expr 66K 118, HePTP inh 8, Ec RNAP inh 21* and TNAP act DEA 0.8.
`Cc1ccc(N2C(=O)NC(=O)/C(=C\c3ccc(-c4cccc([N+](=O)[O-])c4)o3)C2=O)cc1` gave HePTP inh 1.
Screening CCOC(=O)CC(N)c1ccc2c(c1)OCO2 (stereo unspecified) returned MT1-MMP txn act 1.2, Hsp90 block -1, HER2 expr 66K -21*, HePTP inh 12, Ec RNAP inh -6 and TNAP act DEA 0.9.
`CCN1CCc2c(C#N)c(N3CCCCC3)nc(N3CCOCC3)c2C1` gave MT1-MMP txn act 1.1, Hsp90 block 0, HER2 expr 66K -22*, HePTP inh 4, Ec RNAP inh 5 and TNAP act DEA 0.9.
Screening COc1cc(/C=C2\SC(N)=NC2=O)c([N+](=O)[O-])cc1OC returned HePTP inh 3.
`Oc1ccc(C=Nc2ccc3ncccc3c2)c(O)c1` gave MT1-MMP txn act 1.3, Hsp90 block 76*, HER2 expr 66K 109, HePTP inh 7, Ec RNAP inh 7 and TNAP act DEA 0.9.
Cc1ccc(C(=O)NC(NC(=S)Nc2cc(C)ccc2C)C(Cl)(Cl)Cl)cc1 (stereo unspecified) was read as HePTP inh 75*.
`Cc1onc(-c2ccccc2)c1C(N)=O` gave MT1-MMP txn act 1, Hsp90 block 2, HER2 expr 66K 98, HePTP inh 9, Ec RNAP inh 10 and TNAP act DEA 0.8.
For CCOC(=O)c1ccc(N2NC(=O)/C(=C/c3cc(OC)c(O)c(OC)c3)C2=O)cc1 the results were HePTP inh 89*.
For COc1ccc(-c2cc(N)n(S(=O)(=O)c3c(F)c(F)c(F)c(F)c3F)n2)cc1OC the results were MT1-MMP txn act 0.3, Hsp90 block -3, HER2 expr 66K -13*, HePTP inh 7, Ec RNAP inh 12 and TNAP act DEA 0.9.
`CCOc1cc(N2CCOCC2)c(OCC)cc1NC(=O)Cc1ccc(OC)c(OC)c1` gave Hsp90 block 27, HER2 expr 66K 87, HePTP inh 4, Ec RNAP inh 7 and TNAP act DEA 0.9.
Screening C=CCOc1ccc(/C=C2\SC(=Nc3ccccc3)NC2=O)cc1OC returned HePTP inh 64*.
For O=CN1CCN(C(=O)c2ccc(C#Cc3ccccc3)cc2)CC1 the results were HePTP inh -7.
For O=C(N/N=C/c1cccs1)c1cc(-c2ccc3ccccc3c2)n[nH]1 the results were HePTP inh 99*.
For Cc1onc(-c2ccccc2)c1C(=O)n1nnc2ccccc21 the results were MT1-MMP txn act 1, Hsp90 block -4, HER2 expr 66K 2.2*, HePTP inh -1, Ec RNAP inh 4 and TNAP act DEA 1.
CCCc1ccc(-c2nc(Cc3ccc(OC)cc3)no2)cc1 was read as HePTP inh 7.
CCn1nc(C)c(NS(=O)(=O)c2ccc(C)cc2)c1C was read as MT1-MMP txn act 1.2.
For CC(=O)c1ccc(NC2=NC(C)(C)Cc3ccccc32)cc1 the results were HePTP inh 3.
For C=CCN1CCc2cc(O)c(O)cc2C(c2ccccc2)C1 (stereo unspecified) the results were Hsp90 block 56*.
Cc1ccccc1OCCn1cc(C=C2C(=O)NC(=S)NC2=O)c2ccccc21 was read as HePTP inh 10.
`COc1ccc(/C=C2/C(=O)NN(c3ccc(C)cc3)C2=O)cc1Br` gave HePTP inh -3.
Screening C=CCn1c(SCC(=O)c2ccc(NS(=O)(=O)c3ccccc3)cc2)nnc1-c1cccs1 returned MT1-MMP txn act 1.2, Hsp90 block -4, HER2 expr 66K 82, HePTP inh 3, Ec RNAP inh 26* and TNAP act DEA 0.8.
`O=C(O)c1cc(-c2cccc(Cl)c2)nc2ccccc12` gave HePTP inh 104*.
O=C(c1ccccc1SCc1ccc(F)cc1)N1CCOCC1 was read as HePTP inh -10.
CCOC(=O)Cc1csc(NC(=O)COc2cccc(Cl)c2)n1 was read as HePTP inh -24.
For COc1cc(/C=C2\SC(=S)NC2=O)cc(Br)c1OC(C)=O the results were HePTP inh -10.
